30 compounds from PubChem BioAssay (NCATS) can be followed below.

Results filed as inconclusive are left out. A number with no mark means an inactive call. Calls of active or inactive are those of the source. Unless noted, calls come from the whole dose curve.

Experiment [1] in a line: qHTS for Inhibitors of the Functional Ribonucleoprotein Complex (vRNP) of Lassa (LASV) Arenavirus: LASV Primary Screen - GLuc reporter signal (AID 1347082; calls by dose curve; tested in HEK293 reporter line; note: nearly all actives have a fitted effect of over 60% in size).
The nature of experiment [2]: qHTS for Inhibitors of the Functional Ribonucleoprotein Complex (vRNP) of Lassa (LASV) Arenavirus: Viability assay - alamar blue signal for LASV Primary Screen (AID 1347083; calls by dose curve; tested in HEK293 reporter line; note: nearly all actives have a fitted effect of over 80% in size). A general note: In qHTS, concentration-response curves come from the screen itself.
The nature of experiment [3]: qHTS for Inhibitors of the Functional Ribonucleoprotein Complex (vRNP) of Lymphocytic Choriomeningitis Arenaviruses (LCMV): Viability assay - alamar blue signal for LCMV Primary Screen (AID 1347085; calls by dose curve; tested in HEK293 reporter line; note: nearly all actives have a fitted effect of over 80% in size).
Experiment [4] deals with Nucleoprotein (Lymphocytic choriomeningitis virus (strain Armstrong)) (UniProt P09992). Description: qHTS for Inhibitors of the Functional Ribonucleoprotein Complex (vRNP) of Lymphocytic Choriomeningitis Arenaviruses (LCMV): LCMV Primary Screen - GLuc reporter signal (AID 1347086). Note: nearly all actives have a fitted effect of over 70% in size.
Potency is the fitted concentration of half-maximal effect.

Nucleoprotein (Lymphocytic choriomeningitis virus (strain Armstrong)), sequence (P09992 whole entry, looked up): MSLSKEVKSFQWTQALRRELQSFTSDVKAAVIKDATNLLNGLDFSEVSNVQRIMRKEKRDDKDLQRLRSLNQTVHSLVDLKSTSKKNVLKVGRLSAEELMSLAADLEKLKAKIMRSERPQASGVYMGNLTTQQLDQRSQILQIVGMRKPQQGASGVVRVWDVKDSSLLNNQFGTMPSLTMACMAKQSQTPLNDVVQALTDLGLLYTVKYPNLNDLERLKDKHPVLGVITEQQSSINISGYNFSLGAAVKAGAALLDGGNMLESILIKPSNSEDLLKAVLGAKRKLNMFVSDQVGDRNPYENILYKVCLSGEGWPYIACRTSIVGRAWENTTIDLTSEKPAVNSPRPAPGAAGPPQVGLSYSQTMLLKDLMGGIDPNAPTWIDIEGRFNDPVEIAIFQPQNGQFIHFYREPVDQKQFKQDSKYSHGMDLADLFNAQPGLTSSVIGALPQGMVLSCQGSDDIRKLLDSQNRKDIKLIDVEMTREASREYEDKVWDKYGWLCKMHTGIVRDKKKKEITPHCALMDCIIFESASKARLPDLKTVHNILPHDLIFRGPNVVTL

Consider `O=c1ccc2ccc(O[C@@H]3O[C@H](CO)[C@@H](O)[C@H](O)[C@H]3O)c(O)c2o1`, for which the Potency entry in experiment [1], in experiment [2], in experiment [3] and in experiment [4] was “inactive” each time.

For the compound `O=C1CCCC2[C@@H]3CCC[N@+]4([O-])CCC[C@H](CN12)C34` (stereo not given in full), the Potency entry in experiment [1], in experiment [2], in experiment [3] and in experiment [4] was “inactive” in each case.

As to `C=CC[C@]12C[C@@H](OC)C(=O)C=C1O[C@@H](c1ccc(OC)c(OC)c1)[C@H]2C`, the Potency entry in experiment [1], in experiment [2], in experiment [3] and in experiment [4] was “inactive” in each case.

Take `C=C[C@@H](C1=CC(=O)C(OC)=C(OC)C1=O)c1ccccc1`: the Potency entry in experiment [1], in experiment [2], in experiment [3] and in experiment [4] was “inactive” in each case.

As for `CC1(C)Oc2cc3oc(=O)ccc3cc2C[C@@H]1O`, the Potency entry in experiment [1], in experiment [2], in experiment [3] and in experiment [4] was “inactive” each time.

For `CC(C)C1C(=O)O[C@@H]2CCN3CC=C(COC(=O)[C@](C)(O)[C@]1(C)O)[C@H]23` (stereo not given in full), the Potency result in experiment [1], in experiment [2], in experiment [3] and in experiment [4] was “inactive” each time.

For the compound `O=c1cc(-c2ccccc2F)[nH]c2cc3c(cc12)OCO3`, the Potency result in experiment [1], in experiment [2], in experiment [3] and in experiment [4] was “inactive” in each case.

`CC(C)=CCOc1ccc2ccc(=O)oc2c1`: the Potency entry in experiment [1], in experiment [2], in experiment [3] and in experiment [4] was “inactive” throughout.

`CCCCCCCCO[C@@H]1O[C@H](CO)[C@@H](O)[C@H](O)[C@H]1O`: the Potency entry in experiment [1], in experiment [2], in experiment [3] and in experiment [4] was “inactive” in each case.

`COc1ccc(C[C@@H]2c3cc(O)c(OC)cc3CCN2C)cc1O`: the Potency entry in experiment [1], in experiment [2], in experiment [3] and in experiment [4] was “inactive” each time.

As for `CCc1nccc2c1[nH]c1ccccc12`, the Potency entry in experiment [1], in experiment [2], in experiment [3] and in experiment [4] was “inactive” in each case.

Regarding `CC/C=C\CCOC(C)OCC` (stereo not given), the Potency entry in experiment [1], in experiment [2], in experiment [3] and in experiment [4] was “inactive” each time.

For `C=CC(C)(CCC=C(C)C)OC(=O)c1ccccc1` (stereo not given), the Potency entry in experiment [1], in experiment [2], in experiment [3] and in experiment [4] was “inactive” each time.

Consider `COc1ccc(-c2coc3cc(OC)ccc3c2=O)cc1`, for which the Potency entry in experiment [1], in experiment [2], in experiment [3] and in experiment [4] was “inactive” throughout.

Consider `CCN1CC2(COC(=O)c3ccccc3N)CCC(OC)C34C5CC6C(OC)CC(O)(C5C6OC)C(O)(C(OC)C23)C14` (stereo not given), for which the Potency result in experiment [1], in experiment [2], in experiment [3] and in experiment [4] was “inactive” throughout.

As for `C[C@@H]1CC2OC(=O)[C@@]3(C)C(=O)CC[C@@](C)(C23)[C@@]1(O)CCc1ccoc1` (stereo not given in full), the Potency result in experiment [1], in experiment [2], in experiment [3] and in experiment [4] was “inactive” throughout.

For the compound `COCCOCCOCCOCCOC`, the Potency result in experiment [1], in experiment [2], in experiment [3] and in experiment [4] was “inactive” throughout.

For `C/C=C1\NC(=O)[C@H](C)NC(=O)[C@@H](NC(=O)[C@H](Cc2ccc(O)cc2)NC(=O)[C@@H](NC(=O)/C(C)=C/C)C(C)C)[C@@H](C)OC(=O)[C@H](CC(C)C)NC(=O)[C@@H](CCC(=O)O)NC1=O`, the Potency result in experiment [1], in experiment [2], in experiment [3] and in experiment [4] was “inactive” in each case.

As to `OCc1ccccc1O[C@@H]1O[C@H](CO)[C@H](O)[C@H](O)[C@H]1O`, the Potency entry in experiment [1], in experiment [2], in experiment [3] and in experiment [4] was “inactive” in each case.

For the compound `Cc1nc(Nc2n[nH]c3c2CN(C(=O)N[C@H](CN(C)C)c2ccccc2)C3(C)C)c2sccc2n1`, the Potency in experiment [1] was 7.69 µM (active); in experiment [2], 0.193 µM (active); in experiment [3] it was 0.0968 µM (active); in experiment [4] it was 8.63 µM (active).

Turning to `O=C(NC[C@H](O)c1ccccc1)c1ccccc1`, the Potency entry in experiment [1], in experiment [2], in experiment [3] and in experiment [4] was “inactive” each time.

In the case of `Fc1ccc(C(c2ccc(F)cc2)N2CCN(CC=Cc3ccccc3)CC2)cc1`, the Potency result in experiment [1], in experiment [2], in experiment [3] and in experiment [4] was “inactive” each time.

As for `COC(=O)C=CC(=O)OC`, the Potency was 6.11 µM (active) in experiment [1], 4.85 µM (active) in experiment [2], 3.06 µM (active) in experiment [3] and 4.85 µM (active) in experiment [4].

As for `CCCO`, the Potency entry in experiment [1], in experiment [2], in experiment [3] and in experiment [4] was “inactive” in each case.

On to `C/C(=C/C=C/[C@@H](C)C(=O)O)[C@H]1CN[C@H](C(=O)O)[C@H]1CC(=O)O`, for which the Potency result in experiment [1], in experiment [2], in experiment [3] and in experiment [4] was “inactive” throughout.

As to `C=CCc1ccc(O)c(-c2cc(CC=C)ccc2O)c1`, the Potency entry in experiment [1], in experiment [2], in experiment [3] and in experiment [4] was “inactive” each time.

As for `CC1CC2CCCC(O)=C2C(=O)O1` (stereo not given), the Potency entry in experiment [1], in experiment [2], in experiment [3] and in experiment [4] was “inactive” each time.

Consider `Cc1coc2c1C(=O)C(=O)c1c-2ccc2c(C)cccc12`, for which the Potency entry in experiment [1], in experiment [2], in experiment [3] and in experiment [4] was “inactive” each time.

For `CC(=O)NCC(=O)N1[C@H]2CC[C@H]1c1cc(Nc3ncc(C(F)(F)F)c(NC4CCC4)n3)ccc12`, the Potency result in experiment [1] and in experiment [4] was “inactive” throughout. For the same compound, the Potency in experiment [2] was 3.43 µM (active); in experiment [3], 9.68 µM (active).

In the case of `Cc1ccnc(N)c1`, the Potency entry in experiment [1], in experiment [2], in experiment [3] and in experiment [4] was “inactive” in each case.
